Entries with a potency or affinity are not part of this list. Unmarked numbers belong to inactive results. How the calls were made is not given here.
Further: 0% is about no effect.

The conditions of this assay: Ebola virus entry assay, green fluorescence channel.
Regarding `CC(CC(C#N)(c1ccccc1)C(C)C)N(C)C` (centres undefined), the efficacy was -15%.

With `O=C(O)[C@@H]1[C@H]2C[C@H]3c4[nH]c5ccccc5c4CCN3C[C@@H]2CC[C@@H]1O`, the efficacy was 38.8%.

Turning to `CC(C)(C)NC[C@H](O)COc1nsnc1N1CCOCC1`, the efficacy is 15.5%.

`OC1(c2ccc(Cl)cc2)CCNCC1`: the efficacy is 19.8%.

As to `Oc1ccccc1C=NCc1ccccc1`, the efficacy is -16.4%.

For the compound `CCCCC(CC)CN1CN(CC(CC)CCCC)CC(C)(N)C1` (centres undefined), the efficacy was -31.6%.

`CC(C)(Sc1cc(C(C)(C)C)c(O)c(C(C)(C)C)c1)Sc1cc(C(C)(C)C)c(O)c(C(C)(C)C)c1`: the efficacy is -17.7%.

`COc1ccc(/C(C)=C/C(=O)O)c(OC)c1`: the efficacy is -13.7%.

For the compound `CC1CCc2c(N3CCC(O)CC3)c(F)cc3c(=O)c(C(=O)O)cn1c23` (centres undefined), the efficacy is -9.77%.

For `O=[N+]([O-])c1ccc(/C=N\O)o1`, the efficacy is 8.52%.

As to `COc1ccc(Cc2cnc(N)nc2N)cc1OC`, the efficacy is -23.5%.

Turning to `NS(=O)(=O)c1cc2c(cc1Cl)NC(CC1CCCC1)NS2(=O)=O` (centres undefined), the efficacy is 19%.

`COP(=O)(OC)OC(c1ccc(Cl)cc1)P(=O)(OC)OC` (centres undefined): the efficacy was -15.4%.

As for `O=C1c2ccccc2C(=O)c2c1ccc(O)c2O`, the efficacy was -18.6%.

In the case of `CC(=O)[C@H]1CC[C@H]2[C@@H]3C=CC4=CC(=O)CC[C@@]4(C)[C@@H]3CC[C@]12C`, the efficacy was 16%.

With `CC(C)Cc1ccc(CC(=O)O)cc1`, the efficacy is -19.8%.

For `Cc1cc(O)cc2c1O[C@](C)(CCC[C@H](C)CCC[C@H](C)CCCC(C)C)CC2`, the efficacy is -22.5%.

On to `CC1CCN(CCCC(=O)c2ccc(F)cc2)CC1`, for which the efficacy was -14.6%.

Take `CN(C)[C@@H]1C(=O)C(C(N)=O)=C(O)[C@@]2(O)C(=O)C3=C(O)c4c(O)cccc4C[C@H]3C[C@@H]12`: the efficacy is 167%.

Consider `Cc1ccc(S(=O)(=O)NC(=O)NC2CCCCC2)cc1`, for which the efficacy was -18.8%.

As to `CCCCOC(=O)CC(CC(=O)OCCCC)(OC(C)=O)C(=O)OCCCC`, the efficacy was 21.9%.

On to `Cc1ccc(C(C)C)cc2c(C)ccc1-2`, for which the efficacy was 14%.

For `Nc1ccc(/C=C/c2ccc(N)cc2S(=O)(=O)O)c(S(=O)(=O)O)c1`, the efficacy was 21.3%.

With `CN(C)CCOC(=O)C(c1ccccc1)C1(O)CCCC1` (centres undefined), the efficacy was 15.2%.

With `CC(O)CCCCn1c(=O)c2c(ncn2C)n(C)c1=O` (centres undefined), the efficacy was 23.8%.

Regarding `C=CCc1ccc(O)c(OC)c1`, the efficacy was 23.7%.

As for `COc1cc(O)cc(O)c1`, the efficacy was 16.6%.

Take `Cc1ccccc1C(=O)Nc1ccc(C(=O)N2CCCC(N(C)C)c3ccccc32)cc1` (centres undefined): the efficacy was 11.8%.

Turning to `Nc1ccc(C(=O)OCC(O)CO)cc1` (centres undefined), the efficacy is 18.5%.

Regarding `Cc1ccc(C(=O)c2ccc(CC(=O)O)n2C)cc1`, the efficacy is 11.5%.

For `C[N+](C)(CCOc1ccccc1)Cc1cccs1`, the efficacy is -18.5%.

Regarding `O=C(OCc1ccccc1)c1ccccc1`, the efficacy is -23.2%.

For the compound `NCc1ccc(S(N)(=O)=O)cc1`, the efficacy is -17.9%.

Take `CC(C(=O)O)c1cccc(Oc2ccccc2)c1` (centres undefined): the efficacy is 18.1%.

As to `Cc1c(Nc2ncccc2C(=O)O)cccc1C(F)(F)F`, the efficacy was -17.3%.

As for `C[C@@H]1CN(c2c(F)c(F)c3c(=O)c(C(=O)O)cn(C4CC4)c3c2F)C[C@H](C)N1`, the efficacy is -15.7%.

As for `OCc1cccnc1`, the efficacy is -9.44%.

For the compound `CCN1CCN(C(=O)N[C@@H](C(=O)N[C@@H]2C(=O)N3[C@@H]2SC(C)(C)[C@H]3C(=O)O)c2ccccc2)C(=O)C1=O`, the efficacy is -32.7%.

On to `CCCCCCCCCCCCCCCCCCO`, for which the efficacy was -11.3%.

The values above are taken from PubChem BioAssay (NCATS).
